A selection: hits, their analogues and other compounds. The true share with any hit is near 19%.
IL-1B inflam inh: inhibitors of inflammasome signaling (IL-1 beta secretion) | THP-1 LPS/ATP IL-1B secretion, AlphaLISA, 16 h; hits give low values | activity change, % at 57.5 µM | 360,000 compounds, 4.7% hits; in the data active means activity change below about -50%; inconclusive means mostly about -30% to -49%; further: on the % scale 0 is the no-effect control and ±100 the full control effect
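Secreted IL-1B measured by AlphaLISA bead assay after 16 h compound exposure of THP-1 cells; compounds (final up to 57.5 uM) added 1 h before LPS (250 ng/mL) and ATP (1.25 mM) stimulation; lower signal means less secretion.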
S-ASM inh: human S-ASM enzyme inhibition; P17405; placental ASM, HMU-PC fluorogenic substrate, 60 min; Potency, µM (doses to about 57.5 µM), without a hit: at the top dose activity change, negative = inhibition, most hits filed as inhibitors; 340,000 compounds, 0.006% hits; further: potency means the concentration at half of the fitted maximal effect
Target sequence (P17405 47-631 limits assumed): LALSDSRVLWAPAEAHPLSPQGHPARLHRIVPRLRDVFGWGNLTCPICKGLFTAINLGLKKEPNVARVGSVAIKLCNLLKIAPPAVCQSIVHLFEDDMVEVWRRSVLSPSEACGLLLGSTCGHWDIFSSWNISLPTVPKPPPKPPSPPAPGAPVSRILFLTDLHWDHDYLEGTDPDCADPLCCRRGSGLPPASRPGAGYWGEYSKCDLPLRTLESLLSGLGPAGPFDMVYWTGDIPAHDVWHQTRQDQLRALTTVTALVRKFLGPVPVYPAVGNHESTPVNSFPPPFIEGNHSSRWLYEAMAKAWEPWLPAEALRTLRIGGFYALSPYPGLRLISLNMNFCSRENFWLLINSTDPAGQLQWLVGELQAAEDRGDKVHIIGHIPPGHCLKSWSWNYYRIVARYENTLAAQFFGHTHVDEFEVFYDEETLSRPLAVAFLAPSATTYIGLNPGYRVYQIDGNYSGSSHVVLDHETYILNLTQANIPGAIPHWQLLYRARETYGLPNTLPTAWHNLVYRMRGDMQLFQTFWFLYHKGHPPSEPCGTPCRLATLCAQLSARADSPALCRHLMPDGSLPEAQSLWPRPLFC
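Fluorogenic HMU-PC substrate (9 uM final) is turned over by placental ASM in 60 min at 37 C after a 10 min compound preincubation. Reaction ended by alkaline stop (pH 10), with fluorescence read at 386/447 nm.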
DT40 TDP1 no CPT: qHTS for Inhibitors of human tyrosyl-DNA phosphodiesterase 1 (TDP1): qHTS in cells in absence of CPT | DT40 Tdp1-/- hTDP1 cells, no CPT, ATP luminescence, 48 h | Potency, µM (series often up to 46.2 µM), without a hit: top-dose activity change, negative = growth inhibition, actives largely listed as inhibitors | 420,000 compounds, 15% hits | AID 686978, 2013; further: potency means the concentration at half of the fitted maximal effect; on the % scale 0 is the no-effect control and ±100 the full control effect; nearly all actives have a fitted effect of over 55% in size
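Chicken DT40 Tdp1-/- cells complemented with human TDP1, screened without camptothecin (DMSO vehicle only), 400 cells/well. Compounds pin-transferred, cells incubated at 37 °C for at least 48 hr. Growth read as ATP-dependent luminescence (CellTiter-Glo, 30 min at RT).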
TGFb inhibitor: inhibitors of TGF-b signaling; 410,000 compounds, 1.2% hits; Potency, µM (series often up to 46.1 µM), without a hit: top-dose activity, negative = inhibition, usual class: inhibitors; AID 588855; HepG2 CAGA-GFP TGF-b/SMAD3 reporter, GFP fluorescence, 18 h; TGF-beta stimulated, 500 pg/mL final; further: potency means the concentration at half of the fitted maximal effect; on the % scale 0 is the no-effect control and ±100 the full control effect; nearly all actives have a fitted effect of over 65% in size
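GFP signal (ex488/em500-530) from TGF-beta-stimulated HEPG2 CAGA-GFP cells, 500 pg/mL final, 18 h at 37 degrees C in DMEM plus 1% FBS, normalized to unstimulated and DMSO-stimulated controls.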
TDP1 cell CPT: DT40-hTDP1 cell growth loss with CPT; 420,000 compounds, 12% hits; chicken DT40 Tdp1-/-;hTDP1 cells + 20 nM CPT, ATP luminescence, 48 h; Potency, µM (titrated, usually from 46.2 µM), for the others: at the top dose activity change, negative = growth inhibition, actives largely listed as inhibitors; further: potency means the concentration at half of the fitted maximal effect; on the % scale 0 is the no-effect control and ±100 the full control effect; nearly all actives have a fitted effect of over 55% in size
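Cell growth measured by CellTiter-Glo luminescence after a minimum 48 h, 37 C compound exposure with 20 nM CPT in Tdp1-knockout DT40 cells stably expressing hTDP1, seeded 400/well; qHTS titration format.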
HepG2 tox: counter-screen for TGF-b inhibitors: cytotoxicity in HepG2 cells | Potency, µM (top dose mostly 46.1 µM), inactives show top-dose activity change, negative = cytotoxicity, most hits filed as cytotoxic | 410,000 compounds, 0.76% hits | HepG2 CAGA-GFP viability, ATP luminescence, 18 h | AID 588856; further: potency means the concentration at half of the fitted maximal effect
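HepG2 CAGA-GFP cells (1000/well, DMEM with 1% FBS) received compound, then TGF-beta at 500 pg/mL final, and were incubated 18 hours at 37 degrees C. Viability was read by CellTiter-Glo luminescence. Media-only wells were set as complete cell-killing and DMSO as no toxicity.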
* hit, by the source's call; ? = inconclusive; . = no result given. Unless noted, the call rests on the fitted dose curve; in most records, active means well fitted curve in the direction sought with a large enough effect; inconclusive means small, poorly fitted or top-dose-only effect, or another doubt; inactive means no such curve, though single readings can be large; an effect the other way counts as inactive or inconclusive.

SMILES	IL-1B inflam inh	S-ASM inh	DT40 TDP1 no CPT	TGFb inhibitor	TDP1 cell CPT	HepG2 tox
Cc1cc(C)c2cc(C#N)c(N3CCCN(S(=O)(=O)c4ccccc4)CC3)nc2c1	29	5%	?	1%	-7%	-3%
COc1cc(/C=C2\SC(N3CCC(C)CC3)=NC2=O)ccc1O	-56*	-8%	?	0%	-23%	-15%
O=C(Nc1nncs1)C1CCCC1	0	2%	-14%	-2%	-4%	-19%
CCN(C)C(=O)Oc1cccc([C@H](C)N(C)C)c1	.	.	-11%	.	-11%	.
N/C(Cc1nc(-c2ccc(Cl)cc2)cs1)=N/O	-26	4%	-26%	-16%	-15%	4%
CC1=C([N+](=O)[O-])C(c2ccc3c(c2)OCO3)N(C)C(=O)N1C (configuration not stated)	-2	2%	21µM*	1%	8.2µM*	-1%
COc1ccc(-n2nnnc2C2CCN(S(=O)(=O)c3ccc(NC(C)=O)cc3)CC2)cc1	.	.	4.6µM*	-9%	5.8µM*	-29%
CC(=O)Nc1cc(O)c2nonc2c1O	.	.	0.71µM*	0.56µM*	0.63µM*	0.56µM*
COc1ccc(C(C(N)=O)c2ncc(C(F)(F)F)cc2Cl)cc1 (configuration not stated)	8	1%	?	-3%	-16%	3%
CC(C)OCCCNC(=O)CN1CCN(Cc2ccccc2Cl)C1=O	9	-2%	18µM*	2%	?	3%
O=C1CSc2ccc(C(=O)NCCc3ccc(Cl)cc3Cl)cc2N1	-5	-1%	15µM*	-17%	?	-34%
Cc1cc2oc(=O)cc(CN3CCCCC3)c2cc1Cl	16	.	?	3%	?	-24%
C=CCn1c(SCCOc2ccccc2)nnc1C(C)NC(=O)c1ccccc1 (configuration not stated)	-4	4%	-7%	-18%	?	-28%
CCCCN(C(=O)C1CCCO1)c1c(N)n(CCC)c(=O)[nH]c1=O (configuration not stated)	13	0%	11%	2%	2%	1%
CCCCOc1cccc(C(=O)N(Cc2ccc(Cl)cc2)C2CCS(=O)(=O)C2)c1 (configuration not stated)	.	.	?	?	15µM*	-12%
COc1cc(-c2n[nH]c(=S)n2-c2cccc(C(F)(F)F)c2)cc(OC)c1OC	11	2%	-18%	?	-8%	0%
COc1ccccc1NC(=O)C1=C(C)Nc2nc3ccccc3n2C1c1ccccc1Cl (configuration not stated)	.	.	?	-5%	15µM*	-4%
CC(=O)c1c(C)[nH]c(C(=O)CSc2nnc(-c3ccccc3)o2)c1C	6	-2%	15µM*	-30%	16µM*	-30%
Cn1c(SCc2nc(-c3ccccc3)no2)nnc1-c1ccco1	6	-1%	-6%	-2%	-3%	-1%
CCOc1ccc2nc(SCC(=O)NC(=O)C(C)C)sc2c1	12	5%	-6%	-7%	7%	-2%
Cc1ccc(OCc2cc(C(=O)N3CCC(c4ccccc4Cl)C3)no2)cc1C (configuration not stated)	13	-6%	18%	-24%	?	-6%
Cc1cc(C)c(C2=Nn3c(C)nnc3SC2C)cc1C (configuration not stated)	26	0%	12µM*	-4%	18µM*	-2%

Source: PubChem (National Center for Advancing Translational Sciences (NCATS))
